This note sets out measurements from ChEMBL document CHEMBL1157539, “Thousands of chemical starting points for antimalarial lead identification” (Nature, 2010).

Holding throughout (assay type): functional
Assay [1] deals with Plasmodium falciparum. Kind of assay: GSK_TCMDC: Inhibition of Plasmodium falciparum 3D7 in whole red blood cells, using parasite LDH activity as an index of growth. Test compounds present at 2uM.
Assay [2] deals with Plasmodium falciparum. Kind of assay: GSK_TCMDC: Inhibition of Plasmodium falciparum Dd2 in whole red blood cells, using parasite LDH activity as an index of growth. Test compounds present at 2uM.
A further assay concerns HepG2. Kind of assay: GSK_TCMDC: Percent inhibition of human HepG2 cell line. Test compounds present at 10uM.

Molecules are shown by their SMILES.

Take `O=C(/C=C/c1ccc(Cl)c(Cl)c1)N1CCC(CCN2CCc3[nH]c4ccccc4c3C2)CC1.O=C(O)C(F)(F)F`: the Inhibition (commonly the share of the control response that was lost under treatment) came to 96% in the assay on Plasmodium falciparum [1], 0% in the assay on Plasmodium falciparum [2] and 22% in the assay on HepG2.
In the same order, the values of `CC(C)C[C@@H](C(=O)N[C@@H](CCCCNC(=O)OCc1ccccc1)C(=O)Nc1nccs1)[C@H](C)N(O)C=O` are 99%, 98% and 0%.
As to `COc1ccc(OCCCON)cc1.Cl`, the results for the Inhibition in the assay with Plasmodium falciparum [1], in the assay with Plasmodium falciparum [2] and in the assay with HepG2 were 98%, 0% and 3%, respectively.
In the case of `OC(CNc1ccnc(Nc2cccc(Cl)c2)n1)c1cccc(F)c1` (stereo not given), the Inhibition with Plasmodium falciparum [1] is 90%; in the assay with Plasmodium falciparum [2], 29%; with HepG2, 16%.
With `CSCCC(C(=O)O)N1C(=O)c2ccccc2C1=O` (stereo not given), the results for the Inhibition in the assay with Plasmodium falciparum [1], in the assay with Plasmodium falciparum [2] and in the assay on HepG2 were 91%, 0% and 0%, respectively.
For the molecule `COc1cc(NC(=O)/C=C/c2ccc(-c3ccccc3)cc2)ccc1OCCN(C(C)C)C(C)C.Cl`, the figures for the Inhibition in the assay with Plasmodium falciparum [1], in the assay on Plasmodium falciparum [2] and with HepG2 were 94%, 62% and 58%, respectively.
As to `CC(C)(C)c1ccc(CNC(=O)/C=C/c2ccc(CNC3CCNCC3)cc2)cc1`, the values for the Inhibition with Plasmodium falciparum [1], with Plasmodium falciparum [2] and in the assay on HepG2 were 96%, 21% and 6%, respectively.
Consider `CN1CCC(C(=O)Nc2cccc(-c3ccc(-c4nc5cc(C(F)(F)F)ccc5[nH]4)s3)c2)CC1`, for which the Inhibition in the assay with Plasmodium falciparum [1] turned out to be 100%; in the assay with Plasmodium falciparum [2], 95%; in the assay on HepG2 it was 29%.
Consider `CC[C@@H]([C@@H](Cc1cc2ccccc2s1)C(=O)N[C@@H](CCCCNC(=O)OCc1ccccc1)C(=O)Nc1ccccn1)N(O)C=O`, for which the Inhibition amounted to 96% with Plasmodium falciparum [1], 70% in the assay with Plasmodium falciparum [2] and 36% in the assay on HepG2.
Consider `CC(C)(NCc1ccc(OC(F)(F)F)cc1)c1nc(-c2ccc(Cl)c(O)c2)c(-c2ccncc2)[nH]1.Cl`, for which the Inhibition with Plasmodium falciparum [1] is 94%; in the assay on Plasmodium falciparum [2], 32%; in the assay with HepG2 it was 65%.
